Assay [1] can be described thus: NCI Yeast Anticancer Drug Screen. Data for the rad50 strain (AID 155).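 Also: 0% = growth of vehicle-only cultures of the same strain.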 To be noted: S. cerevisiae rad50 strain growth inhibition, stronger effect = higher value. The essentials: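 Readout: growth inhibition relative to vehicle-treated cultures. Compound exposure was carried out in a genetically defined yeast strain deficient in DNA damage repair.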
Assay [2] in a line: NCI Yeast Anticancer Drug Screen. Data for the mec2-1 strain (AID 157). The note with it: S. cerevisiae mec2-1 strain, stronger effect = higher value. In outline: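 Cells of the genetically defined mec2-1 yeast strain are incubated with test compound. Inhibition of growth is calculated against vehicle-treated controls.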
Assay [3] can be described thus: NCI Yeast Anticancer Drug Screen. Data for the sgs1 mgt1 strain (AID 161).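 Also: 0% = growth of cultures given vehicle only.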 The note with it: S. cerevisiae sgs1 mgt1 strain, stronger effect = higher value. The essentials:
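Mutant yeast exposed to compound; growth scored against vehicle-only wells.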

Assay [4] is described as follows: NCI Yeast Anticancer Drug Screen. Data for the cln2 rad14 strain (AID 165).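 Also: 0% = growth equal to vehicle treated cultures.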 To be noted: S. cerevisiae cln2 rad14 strain, stronger effect = higher value. The essentials: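 The screen exposed genetically defined yeast (cln2 rad14) to test compounds and scored growth inhibition relative to vehicle-treated controls.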
The nature of assay [5]: NCI Yeast Anticancer Drug Screen. Data for the bub3 strain (AID 167). The note with it: S. cerevisiae bub3 mutant strain, stronger effect = higher value. In outline: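 Readout: yeast growth inhibition, expressed relative to vehicle-only wells. The test organism is a mutant strain from a panel with lesions in DNA repair or checkpoint genes.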
Assay [6] is described as follows: NCI Yeast Anticancer Drug Screen. Data for the mlh1 rad18 strain (AID 175). The note with it: S. cerevisiae mlh1 rad18 strain growth inhibition, stronger effect = higher value. The essentials: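 Compound-treated yeast growth, normalised to vehicle controls. Strain bears defined DNA repair mutations.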
The mark [7] stands for this setting: at 5.0 µM (retest, dose inferred, filed as 0.5).
[8] abbreviates: at 50.0 µM (retest, dose inferred, filed as 5.0).

Each structure is given as a SMILES string. This is part of a sample that, as a whole, favours compounds with a hit. Of some 79,000 tested, about 15% had one in any assay. Unmarked numbers belong to inactive results. The source made the active and inactive calls. Rule as the data show it: active = growth inhibition above about 70%; inactive = the rest.

On to `CCCCCCCCCCCC(=O)OCC(C)C`, for which the growth inhibition in assay [1] (setting [7]) is 5%; in assay [1] (setting [8]) it was -19%; in assay [1] (at 50.0 µM), 0.95%; in assay [2] (setting [7]), -7%; in assay [2] (setting [8]), 20%; in assay [2] (at 50.0 µM), -13%. The growth inhibition in assay [3] (setting [7]) was 0%; in assay [3] (setting [8]) it was 4%; in assay [3] (at 50.0 µM) it was 7.55%; in assay [4] (setting [7]), 20%; in assay [4] (setting [8]), -11%; in assay [4] (at 50.0 µM) it was -3.95%. For the same molecule, the growth inhibition is 0% in assay [5] (setting [7]); -18% in assay [5] (setting [8]); -2.1% in assay [5] (at 50.0 µM); -16% in assay [6] (setting [7]); -8% in assay [6] (setting [8]); 15.5% in assay [6] (at 50.0 µM).

On to `CC1(C)CCC[C@@]2(C)C1CC[C@@]1(CO1)[C@@H]2/C=C\C(C=O)CC=O` (some centres not stated), for which the growth inhibition in assay [1] (setting [7]) is 60%; in assay [1] (setting [8]) it was 99% (active); in assay [1] (at 50.0 µM), 92.9% (active); in assay [2] (setting [7]) it was 36%; in assay [2] (setting [8]), 100% (active); in assay [2] (at 50.0 µM), 94.2% (active). Besides, the growth inhibition in assay [3] (setting [7]) was 59%; in assay [3] (setting [8]), 100% (active); in assay [3] (at 50.0 µM), 94.5% (active); in assay [4] (setting [7]), 70% (active); in assay [4] (setting [8]) it was 100% (active); in assay [4] (at 50.0 µM) it was 92.7% (active). The growth inhibition was 79% (active) in assay [5] (setting [7]); 100% (active) in assay [5] (setting [8]); 93.3% (active) in assay [5] (at 50.0 µM); 87% (active) in assay [6] (setting [7]); 99% (active) in assay [6] (setting [8]); -27.4% in assay [6] (at 50.0 µM).

For the molecule `CCOC(=O)/C=C(\NC1CC(OC2C[C@](O)(C(C)=O)Cc3c(O)c4c(c(O)c32)C(=O)c2c(OC)cccc2C4=O)OC(C)C1O)C(=O)OCC` (some centres not stated), the growth inhibition in assay [1] (setting [7]) was 44%; in assay [1] (setting [8]), 95% (active); in assay [1] (at 50.0 µM) it was 68.8%; in assay [2] (setting [7]) it was 28%; in assay [2] (setting [8]) it was 97% (active); in assay [2] (at 50.0 µM) it was 74.3% (active). Besides, the growth inhibition is 40% in assay [3] (setting [7]); 95% (active) in assay [3] (setting [8]); 90.5% (active) in assay [3] (at 50.0 µM); 44% in assay [4] (setting [7]); 92% (active) in assay [4] (setting [8]); 88.7% (active) in assay [4] (at 50.0 µM). Also, the growth inhibition was 43% in assay [5] (setting [7]); 97% (active) in assay [5] (setting [8]); 87.5% (active) in assay [5] (at 50.0 µM); 34% in assay [6] (setting [7]); 96% (active) in assay [6] (setting [8]); 87.5% (active) in assay [6] (at 50.0 µM).

For the molecule `Cc1ccc(C2CC(c3cccc([N+](=O)[O-])c3)=Nc3ccccc3S2)cc1` (configuration not stated), the growth inhibition is 0% in assay [1] (setting [7]); 19% in assay [1] (setting [8]); 57.5% in assay [1] (at 50.0 µM); 0% in assay [2] (setting [7]); 31% in assay [2] (setting [8]); 15.9% in assay [2] (at 50.0 µM). The growth inhibition in assay [3] (setting [7]) is -1%; in assay [3] (setting [8]), 46%; in assay [3] (at 50.0 µM), 57.3%; in assay [4] (setting [7]), -6%; in assay [4] (setting [8]), -4%; in assay [4] (at 50.0 µM), 36.4%. Further, the growth inhibition was 11% in assay [5] (setting [7]); 78% (active) in assay [5] (setting [8]); 88% (active) in assay [5] (at 50.0 µM); 2% in assay [6] (setting [7]); 29% in assay [6] (setting [8]); 60.8% in assay [6] (at 50.0 µM).

Turning to `CCCC[N-]CC(O)C[NH-].O=C(O)CC(=O)O.[Pt+2]` (configuration not stated), the growth inhibition in assay [1] (setting [7]) was 2%; in assay [1] (setting [8]), 6%; in assay [1] (at 50.0 µM), 11.6%; in assay [2] (setting [7]), -10%; in assay [2] (setting [8]), -23%; in assay [2] (at 50.0 µM), 23.2%. The growth inhibition was 1% in assay [3] (setting [7]); 6% in assay [3] (setting [8]); 22.2% in assay [3] (at 50.0 µM); 1% in assay [4] (setting [7]); 7% in assay [4] (setting [8]); 80% (active) in assay [4] (at 50.0 µM). The growth inhibition is 3% in assay [5] (setting [7]); 4% in assay [5] (setting [8]); 0.55% in assay [5] (at 50.0 µM); 0% in assay [6] (setting [7]); -7% in assay [6] (setting [8]); 29.9% in assay [6] (at 50.0 µM).

With `Cc1cccc(-c2nnc(-c3cccc(C)c3)o2)c1`, the growth inhibition was 39% in assay [1] (setting [7]); 44% in assay [1] (setting [8]); 54.8% in assay [1] (at 50.0 µM); 30% in assay [2] (setting [7]); 43% in assay [2] (setting [8]); 14.7% in assay [2] (at 50.0 µM). Moreover, the growth inhibition in assay [3] (setting [7]) is 19%; in assay [3] (setting [8]), 47%; in assay [3] (at 50.0 µM), 63.6%; in assay [4] (setting [7]) it was 53%; in assay [4] (setting [8]), 33%; in assay [4] (at 50.0 µM) it was 43.2%. Besides, the growth inhibition in assay [5] (setting [7]) is 54%; in assay [5] (setting [8]), 66%; in assay [5] (at 50.0 µM) it was 55%; in assay [6] (setting [7]), 32%; in assay [6] (setting [8]), 44%; in assay [6] (at 50.0 µM) it was 23.4%.

Consider `NC(=S)N/N=C/c1cn(CCCl)c2ccccc12`, for which the growth inhibition in assay [1] (setting [7]) is 7%; in assay [1] (setting [8]), 30%; in assay [1] (at 50.0 µM), 57.5%; in assay [2] (setting [7]) it was -49%; in assay [2] (setting [8]), 49%; in assay [2] (at 50.0 µM) it was 19.8%. Further, the growth inhibition is -17% in assay [3] (setting [7]); 63% in assay [3] (setting [8]); 62.9% in assay [3] (at 50.0 µM); 2% in assay [4] (setting [7]); 59% in assay [4] (setting [8]); 42.9% in assay [4] (at 50.0 µM). Besides, the growth inhibition is -11% in assay [5] (setting [7]); 56% in assay [5] (setting [8]); 24.1% in assay [5] (at 50.0 µM); -32% in assay [6] (setting [7]); 35% in assay [6] (setting [8]); 45.9% in assay [6] (at 50.0 µM).

Consider `N#CC(Cc1ccc(CC(C#N)(c2ccccc2)c2ccccn2)cc1)(c1ccccc1)c1ccccn1` (configuration not stated), for which the growth inhibition in assay [1] (setting [7]) is -1%; in assay [1] (setting [8]), 3%; in assay [1] (at 50.0 µM) it was 20.9%; in assay [2] (setting [7]), -2%; in assay [2] (setting [8]), 3%; in assay [2] (at 50.0 µM) it was 34.5%. For the same molecule, the growth inhibition in assay [3] (setting [7]) was -4%; in assay [3] (setting [8]), -1%; in assay [3] (at 50.0 µM), 10.9%; in assay [4] (setting [7]) it was -6%; in assay [4] (setting [8]), 1%; in assay [4] (at 50.0 µM), 2.75%. Further, the growth inhibition in assay [5] (setting [7]) is -2%; in assay [5] (setting [8]) it was -8%; in assay [5] (at 50.0 µM) it was 35.4%; in assay [6] (setting [7]) it was -2%; in assay [6] (setting [8]), 2%; in assay [6] (at 50.0 µM), 14.8%.

For the molecule `O=C1CC2(CCN(CC3COc4ccccc4O3)CC2)C(=O)N1N1CCCCCC1` (configuration not stated), the growth inhibition in assay [1] (setting [7]) was 51%; in assay [1] (setting [8]) it was 66%; in assay [1] (at 50.0 µM), 77% (active); in assay [2] (setting [7]) it was 33%; in assay [2] (setting [8]), 41%; in assay [2] (at 50.0 µM) it was 70.4% (active). Further, the growth inhibition in assay [3] (setting [7]) was 62%; in assay [3] (setting [8]), 66%; in assay [3] (at 50.0 µM) it was 82.8% (active); in assay [4] (setting [7]), 78% (active); in assay [4] (setting [8]), 83% (active); in assay [4] (at 50.0 µM), 84% (active). Further, the growth inhibition in assay [5] (setting [7]) is 48%; in assay [5] (setting [8]), 68%; in assay [5] (at 50.0 µM), 85.5% (active); in assay [6] (setting [7]), 37%; in assay [6] (setting [8]) it was 75% (active); in assay [6] (at 50.0 µM), 83.8% (active).

The values are drawn from PubChem BioAssay (NCI).
